We go through 92 compounds from PubChem BioAssay AID504462 (Sanford-Burnham Center for Chemical Genomics, 2011).

Among all 340,000 compounds or so, about 1,700 (0.5%) were called active. This is one part of a sample in which actives are shown more often than they occur. Values without a mark were called inactive. Rule as the data show it: active = inhibition above about 40%; inactive = the rest.

Chain of Cysteine protease ATG4B (Homo sapiens) (Q9Y4P1 whole entry, looked up): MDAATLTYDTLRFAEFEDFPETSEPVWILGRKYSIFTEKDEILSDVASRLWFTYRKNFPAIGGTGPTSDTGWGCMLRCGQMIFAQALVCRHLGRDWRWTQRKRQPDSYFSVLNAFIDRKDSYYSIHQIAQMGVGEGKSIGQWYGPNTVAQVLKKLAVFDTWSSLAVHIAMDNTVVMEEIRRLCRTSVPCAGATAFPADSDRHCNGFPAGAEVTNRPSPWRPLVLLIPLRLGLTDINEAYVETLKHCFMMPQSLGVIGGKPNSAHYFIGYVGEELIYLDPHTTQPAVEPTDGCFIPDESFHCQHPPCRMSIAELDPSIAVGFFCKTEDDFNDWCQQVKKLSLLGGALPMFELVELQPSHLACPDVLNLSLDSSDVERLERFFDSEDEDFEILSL

This assay concerns the target Cysteine protease ATG4B (Homo sapiens) (UniProt Q9Y4P1). Description: blockers of ATG4B cysteine protease activity – biochemical, fluorescence, uHTS, primary screen (AID 504462). Conditions: ATG4B cleavage of LC3-PLA2, NBD-HPC fluorescence, 1 h; at 8.33 µM; stronger effect = higher value.
For `CC(C)(C)c1ccc(C(=O)NCc2ccco2)cc1`, the inhibition was -10.7%.

As to `Cc1ccc(N(CC(=O)Nc2cc(C)cc(C)c2)S(=O)(=O)c2cccc3nonc23)cc1`, the inhibition is 12.5%.

For `C=C(C)CSc1nc(N)c2c3c(sc2n1)CCC3`, the inhibition was 17.7%.

For the compound `Cc1ccc(C)c(-n2cc(CN3CCN(C(=O)c4ncn[nH]4)CC3)c(-c3ccccc3)n2)c1`, the inhibition is 2.98%.

With `O=C(C1CCN(S(=O)(=O)Cc2ccccc2)CC1)N1CCCc2ccccc21`, the inhibition is 13.8%.

`Cc1nn(CC(=O)Nc2ccc(N(C)C)cc2)c(C)c1[N+](=O)[O-]`: the inhibition is -1.82%.

Regarding `CCCC1=Nc2cc(C(=O)NCCN3CCCC3)ccc2Sc2ccccc21`, the inhibition is 3.01%.

Take `CCOc1ccc(CCNC(=O)COC(=O)CCS(=O)(=O)c2ccc(C)cc2)cc1OCC`: the inhibition was -3.02%.

`Cc1cc(SCc2c(F)cccc2Cl)nc(=O)[nH]1`: the inhibition is -6.36%.

`CCc1ccccc1NC(=O)CCOc1ccccc1`: the inhibition was -0.7%.

With `CN(CC(=O)Nc1cccc(F)c1)C(=O)C1CC(=O)N(CCc2ccccc2)C1` (configuration not stated), the inhibition was -5.48%.

As to `Cc1cccc(C(=O)N2CCN(S(=O)(=O)N3CCCCC3)CC2)c1`, the inhibition was 0.43%.

Regarding `O=C(Cn1cc(/C=N/NC(=O)c2cccc(C(F)(F)F)c2)c2ccccc21)Nc1ccc(F)cc1`, the inhibition is 5.83%.

In the case of `CC(OC(=O)c1ccc(-n2cnnn2)cc1)C(=O)NCc1ccccc1` (configuration not stated), the inhibition is -0.42%.

Turning to `Cc1ccc(N2CC(C(=O)NCCS(=O)(=O)N3CCN(c4ccccc4)CC3)CC2=O)cc1` (configuration not stated), the inhibition is -5.93%.

`Cc1cccc(CC(=O)Nc2c3c(nn2-c2cccc(Cl)c2)CS(=O)C3)c1` (configuration not stated): the inhibition was -6.51%.

`COc1cccc(Cn2cc(/C=N/NC(=O)c3cc(O)cc(O)c3)c3ccccc32)c1`: the inhibition was 47.7% (active).

For the compound `COc1cc(/C=C/C(=O)O)cc(S(=O)(=O)Nc2ccccc2SC)c1OC`, the inhibition is -3.57%.

For `O=C(CN(C(=O)c1csnn1)c1cccc(Cl)c1)NC1CCCC1`, the inhibition is 5.82%.

Take `Cc1cc(C)nc(-n2ncc3c2CC(c2ccc(C(C)C)cc2)CC3=O)n1` (configuration not stated): the inhibition was -17.4%.

Consider `O=C(O)C(c1ccccc1)N1C(=O)/C(=C\c2ccc(-c3cccc(Cl)c3)o2)SC1=S` (configuration not stated), for which the inhibition is 59.4% (active).

As to `CC1=CC2=NC(=O)/C(=C/c3coc4ccccc4c3=O)C(=N)N2O1`, the inhibition is -5.2%.

`CN(c1ccc(OCC(=O)NC2=NCCS2)cc1)S(=O)(=O)c1ccc(F)cc1`: the inhibition was -9.32%.

As to `CCS(=O)(=O)C1=NSC2=NC(=O)/C(=C\c3ccc(OS(=O)(=O)c4ccccc4)cc3)C(=N)N21`, the inhibition is 43.1% (active).

As for `O=C(c1cn2ccccc2n1)N1CCc2c([nH]c3ccccc23)C1c1ccccn1` (configuration not stated), the inhibition is -13.7%.

For `Cc1ccc(-c2cc(C(=O)N3CCc4ccccc4C3)no2)cc1`, the inhibition is 40% (active).

With `Cc1ccc(CNC(=O)c2cccnc2Cl)cc1`, the inhibition is -10.1%.

For the compound `CC(C)Cc1ccc(C(C)C(=N)N)cc1` (configuration not stated), the inhibition is 8.66%.

Take `COCC(C)n1c(SCC(=O)NC2CCCCC2C)nc2ccccc2c1=O` (configuration not stated): the inhibition is -0.82%.

For `CCCC1=Nc2cc(C(=O)NCc3ccco3)ccc2Sc2ccccc21`, the inhibition was 40.2% (active).

As for `COc1cccc(CNc2nc(C(F)(F)F)nc3ccccc23)c1`, the inhibition was 49% (active).

Turning to `CCn1c2c(c3ccc(OC)cc31)CCCC2=O`, the inhibition is -3.83%.

`NC(=O)Cc1ccc2c(c1)[nH]c1ccccc12`: the inhibition is 47.3% (active).

Turning to `Cc1ccc(N=C2NC(=O)/C(=C/C=C/c3ccco3)S2)cc1C`, the inhibition is 47.9% (active).

As to `CC(=O)NC(NC(=S)Nc1c(C)n(C)n(-c2ccccc2)c1=O)C(Cl)(Cl)Cl` (configuration not stated), the inhibition is -9.32%.

With `O=C(Nc1cccn(Cc2ccccc2Cl)c1=O)NC1CCCCC1`, the inhibition was -3.28%.

On to `O=C(Nc1cccc(F)c1)NC1CCCCCCC1`, for which the inhibition is 14.1%.

As for `O=C(O)C1C2C=CC(C2)C1C(=O)NCc1ccccc1` (configuration not stated), the inhibition was 1.32%.

`Cc1cc(N(C)C)cc(C)[n+]1[O-]`: the inhibition is 1%.

For `O=C(CN1C(=O)C2C3C=CC(C3)C2C1=O)NCC1COc2ccccc2O1` (configuration not stated), the inhibition is 0.03%.

Turning to `CCc1ccc(/C=C2\SC(N3CCOCC3)=NC2=O)cc1`, the inhibition was -5.05%.

Take `O=C(COc1ccc(S(=O)(=O)NCc2ccccc2)cc1)N1CCOCC1`: the inhibition is 0.8%.

Regarding `CCOC(=O)c1c(-c2ccccc2)oc2ccc(OCC(=O)NN)cc12`, the inhibition is -2.49%.

In the case of `CCCN1C2CCCC1CC(NC(=O)c1cccc(OC)c1)C2` (configuration not stated), the inhibition was -4.61%.

On to `COC(=O)N/N=C/c1cn(CCCOc2ccc(C)cc2)c2ccccc12`, for which the inhibition was 40.3% (active).

Turning to `COc1ccccc1Oc1ccc(N/C=C2/CCCC2=O)cc1`, the inhibition is 1.94%.

In the case of `N#Cc1c(-c2ccc(F)cc2)nc(-c2ccccc2)[nH]c1=O`, the inhibition is 5.66%.

In the case of `Cc1c(Cl)c([N+](=O)[O-])nn1CCCC(=O)Nc1cc(Cl)ccc1Cl`, the inhibition is 63.1% (active).

For `Cc1nc2ccccc2c(C(=O)O)c1-c1ccccn1`, the inhibition is -2.51%.

For `O=C(NCCS(=O)(=O)c1ccc(Br)cc1)c1ccccc1Cl`, the inhibition is 4.71%.

As to `COC(=O)CN(c1nc(C)c(Cl)c(OC)n1)S(=O)(=O)c1ccc(C)cc1`, the inhibition was 11.3%.

On to `O=C(CC1C(=O)NCCN1CC(c1ccccc1)c1ccccc1)NCC1CCOCC1` (configuration not stated), for which the inhibition was 5.98%.

Take `Nc1c(Cl)cc(S(N)(=O)=O)cc1S(N)(=O)=O`: the inhibition was 3.68%.

As to `CC(C)CCNC(=O)C1CCCN(S(=O)(=O)c2ccc(F)cc2)C1` (configuration not stated), the inhibition is 0.97%.

Consider `C#CCOCCOCCOCCNc1nc(N2CCN(C(=O)CCCCCCCCCCNC(=O)[C@H]([C@@H](C)CC)n3cc(CCCCN=C(N)N)nn3)CC2)nc(N2CCN(C(=O)CCCCCCCCCCNC(=O)[C@H](CO)n3cc(CCCSC)nn3)CC2)n1`, for which the inhibition was 41.9% (active).

`C=CCOC(=O)c1ccccc1C(=O)OCC=C`: the inhibition was -32.7%.

In the case of `COC(=O)c1c(NC(=O)c2c(Cl)cnn2C)sc(C)c1C`, the inhibition is -7.14%.

Consider `Cc1cc([N+](=O)[O-])nn1CCCC(=O)Nc1cccnc1Cl`, for which the inhibition was -6.6%.

As for `Cc1cccc(C)c1N1CCN(S(=O)(=O)N2CCCCC2)CC1`, the inhibition was 54.5% (active).

For `O=C(/C=C/c1ccc(Cl)cc1)N1CCN(c2ccccc2[N+](=O)[O-])CC1`, the inhibition was 41.9% (active).

With `CC(C)CCNC(=O)Cn1c(=O)oc2cc(S(=O)(=O)N3CC(C)CC(C)C3)ccc21` (configuration not stated), the inhibition was -3.27%.

Regarding `O=C(CNC(=O)[C@@H]1Cc2ccccc2CN1)NC1CCCCC1`, the inhibition is -3.14%.

Take `CC(=O)C1(C)N(O)C(C)(C)C(c2cccs2)=[N+]1[O-]` (configuration not stated): the inhibition is 6.58%.

For the compound `NS(=O)(=O)c1cc(Cl)c(Cl)c(S(N)(=O)=O)c1`, the inhibition was 7.96%.

Consider `C/C=N/NC(=O)CCCC(=O)N/N=C/C`, for which the inhibition was -3.09%.

On to `CCCc1nc2c(c(=O)c3ccccc3n2C)c(=O)n1C1CCCCCC1`, for which the inhibition was 41.3% (active).

For the compound `CS(=O)(=O)Nc1ccc(C(=O)N2CCCC2)cc1`, the inhibition was -2.74%.

On to `O=S(=O)(Oc1ccccc1C(=S)N1CCOCC1)c1ccc(Cl)cc1`, for which the inhibition was 2.25%.

Take `O=C(CSc1ncnc2c1oc1ccccc12)NC1CCCC1`: the inhibition was -1.46%.

As to `CC(=O)c1c(N2CCOCC2)nc(=S)n(Cc2ccccc2)c1C`, the inhibition was -2.2%.

`Cc1ccc(CNC(=O)CSc2nnc3c(n2)[nH]c2ccc(F)cc23)cc1`: the inhibition was -1.66%.

For `CCCN(CCC)CCCNC(=O)CNC(=O)c1nn(-c2ccc(OC)cc2)c(=O)c2ccccc12`, the inhibition was 7.71%.

Turning to `C#CCOCCOCCOCCNc1nc(N2CCN(C(=O)[C@H](CCCN=C(N)N)n3cc(C(N)[C@@H](C)CC)nn3)CC2)nc(N2CCN(C(=O)[C@H](CO)n3cc([C@@H](N)C(C)C)nn3)CC2)n1` (some centres not stated), the inhibition is -2.36%.

Take `COc1ccc2c(c1)C(c1cccs1)=NNC(c1cccnc1)=N2`: the inhibition was 0.69%.

`CCN1CCN(C(=O)c2ccc(CN(c3ccc(C)c(C)c3)S(C)(=O)=O)cc2)CC1`: the inhibition was -3.29%.

`CCOc1ccccc1Nc1ccc(C(=O)O)cc1[N+](=O)[O-]`: the inhibition was -16.2%.

With `O=C(NCCc1ccco1)c1ccc(OCc2cn3ccccc3n2)cc1`, the inhibition is -8.13%.

As to `Cc1cccc(OC(=O)c2sc3ncn(C)c(=O)c3c2C)c1`, the inhibition is -3.95%.

In the case of `Cc1c(N=Nc2ccc(N(C)C)cc2)c(=O)n(-c2ccccc2)n1C`, the inhibition was -2.28%.

Turning to `COC(=O)c1c(NC(=O)C2CC(C)=C(C)CC2C(=O)O)sc2c1CCCCC2` (configuration not stated), the inhibition was 70.5% (active).

For `CCC(C)N(C(=O)COC(=O)C1C(C(=O)OC)=C(C)NC(C)=C1C(=O)OC)C1CCS(=O)(=O)C1` (configuration not stated), the inhibition is -4.18%.

Take `CC(C)(C)C1CCc2c(sc3nc(SCC(N)=O)nc(N)c23)C1` (configuration not stated): the inhibition was 42.8% (active).

For `CCOc1cc(/C=C2\SC(N3CCCCC3)=NC2=O)ccc1O`, the inhibition was -6.5%.

Regarding `CCN(CC)S(=O)(=O)c1ccc(N(C)Cc2ccc(C(F)(F)F)cc2)nc1`, the inhibition is -7.77%.

For `C[C@H](CO)N1C[C@H](C)[C@@H](CN(C)S(=O)(=O)c2ccc(F)cc2)Oc2c(NC(=O)Nc3ccccc3)cccc2C1=O`, the inhibition was -16.4%.

Turning to `Cc1nn(Cc2ccccc2Cl)c(C)c1NC(=O)Cn1nc([N+](=O)[O-])c(Cl)c1C`, the inhibition is -0.32%.

For `CCCc1ccc(C(=O)[C@@H]2[C@@H](C(C)=O)N3c4ccc(F)cc4C=C[C@@H]3[C@@]23C(=O)Nc2ccccc23)cc1`, the inhibition is 7.49%.

`COCCCNC(=O)C1CCN(c2ccc(N3CCOCC3)nn2)CC1`: the inhibition was -8.6%.

In the case of `Cc1ccccc1CCNC(=O)C1CCC(=O)N(Cc2ccc(Cl)cc2)C1` (configuration not stated), the inhibition was 0.05%.

For `CCOC(=O)C(C)Sc1nc2ccccc2c(=O)n1CC1CCCCC1` (configuration not stated), the inhibition was 41.4% (active).

For the compound `CCNC(=O)c1ccc(OCC(=O)Nc2ccc(F)cc2)c(OC)c1`, the inhibition is 2.31%.

For `O=C(CN(C(=O)c1csnn1)c1ccc(Br)cc1)NC1CCCC1`, the inhibition was -4.03%.
